Measured values taken from PubChem BioAssay (NCI).
The panel holds about 79,000 compounds, 15% with a hit somewhere; the sample as a whole holds those more often. Unmarked numbers belong to inactive results. Calls of active or inactive are those of the source. Cut-off read from the data, not from the text of the source: active = growth inhibition above about 70%; inactive = the rest. Where a SMILES comes first, the peptide text is derived from it. The star is where a group is joined. Cbz = O=C(OCc1ccccc1)*; Boc = CC(C)(C)OC(=O)*; OBn = c1ccc(CO*)cc1; NHNH2 = NN*

Columns and labels:
[1] = NCI Yeast Anticancer Drug Screen. Data for the rad50 strain (AID 155);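 note: 0% = growth of vehicle-only cultures of the same strain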; conditions: S. cerevisiae rad50 strain growth inhibition; at 50.0 µM; stronger effect = higher value
In short: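 DNA repair mutant yeast, compound exposure, growth read-out; inhibition is taken relative to vehicle.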

[2] = NCI Yeast Anticancer Drug Screen. Data for the mec2-1 strain (AID 157); conditions: S. cerevisiae mec2-1 strain, at 50.0 µM, stronger effect = higher value
In short: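 Strain: mec2-1 (DNA repair/cell cycle alteration). Compound exposure, then growth measured; inhibition expressed relative to vehicle.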

[3] = NCI Yeast Anticancer Drug Screen. Data for the sgs1 mgt1 strain (AID 161);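 note: 0% = growth of cultures given vehicle only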; conditions: S. cerevisiae sgs1 mgt1 strain, at 50.0 µM, stronger effect = higher value
In short: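 Inhibition of yeast growth, normalised to vehicle-treated controls, is reported for a strain bearing genetic alterations in DNA damage repair.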

[4] = NCI Yeast Anticancer Drug Screen. Data for the cln2 rad14 strain (AID 165);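 note: 0% = growth equal to vehicle treated cultures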; conditions: S. cerevisiae cln2 rad14 strain, at 50.0 µM, stronger effect = higher value
In short: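 Compounds are applied to the cln2 rad14 yeast strain, and growth is then compared with that of vehicle-treated cultures to give inhibition.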

[5] = NCI Yeast Anticancer Drug Screen. Data for the bub3 strain (AID 167); conditions: S. cerevisiae bub3 mutant strain, at 50.0 µM, stronger effect = higher value
In short: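 In this screen, a yeast mutant lacking normal mitotic checkpoint function is challenged with compound. Relative growth versus vehicle gives the inhibition value.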

[6] = NCI Yeast Anticancer Drug Screen. Data for the mlh1 rad18 strain (AID 175); conditions: S. cerevisiae mlh1 rad18 strain growth inhibition; at 50.0 µM; stronger effect = higher value
In short: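 Read-out is yeast growth inhibition, calculated against vehicle-only controls. The compound was applied to a strain engineered with DNA damage repair alterations.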

Compound	growth inhibition [1] [%]	growth inhibition [2] [%]	growth inhibition [3]	growth inhibition [4] [%]	growth inhibition [5] [%]	growth inhibition [6]
CCN(CC)c1ccc(N)cc1	-4.05	-9.9	26.1%	-4.4	-3.1	35.1%
O=C(O)CCc1c(-c2ccccc2)c(-c2ccccc2)c2n1CCC2	49.5	41	56.5%	-12.6	33.9	48.9%
COc1cccc2c1C(=O)c1c(O)c3c(c(O)c1C2=O)C[C@@](O)(c1csc(-c2ccncc2)n1)C[C@@H]3OC1CC(N)C(O)C(C)O1 (stereo partly specified)	22.8	15.4	17.2%	32.2	-2.25	25.8%
O=[N+]([O-])C1CCCCC1	-11.8	-34.6	3.3%	17.6	-8.35	14.1%
Cc1noc(NC2=CC(=O)C(=O)c3ccccc32)c1C	34.8	8.45	40.8%	8	28.6	42.7%
CCO[C@H]1OC(=O)[C@@H]2C(c3ccc(F)cc3)=NO[C@H]12	-27.1	-44.4	0.35%	2.7	8.95	-9.3%
COC(=O)C1=C(C)C(=O)[C@]23C(CCCC[C@H]12)C(=O)[C@H](C(=O)OC)C3C (stereo partly specified)	-19.7	-31.2	-11%	-20.9	-13.9	16.1%
CCN1CCCC(Cl)C1 (stereo unspecified)	12.8	-41	14.7%	-0.5	-12.4	5.95%
O=C1c2c(O)cccc2C(C(=O)CCCCC(=O)C2c3cccc(O)c3C(=O)c3c(O)cccc32)c2cccc(O)c21	1.75	15.2	27.3%	17.1	17.2	1.05%
CCCCCCCCCCCCCCCCOc1ccccn1	-9.75	-20.6	-14.8%	-18.8	-21.6	-6.9%
C=C(C)C#CCN(CCO)C(C)C	-7.45	-30.3	-12.9%	9.2	-19.4	4.75%
Cc1nc(C)c(C(=O)NNC(N)=S)cc1C(=O)NNC(N)=S	-10.2	-16.6	0.95%	-5.6	-27.6	-8.9%
CCCCOCCOC(=O)CCCCCC1C=CCCC1 (stereo unspecified)	10.8	8.4	8.65%	-18.6	-8.35	4.95%
COC(=O)CC#N	-13.3	4.9	10.1%	-2.75	-1.2	-13.3%
Nc1ccc(-c2cc[cH-]c2)cc1.[Fe+2].c1cc[cH-]c1	8.2	10.3	10.8%	12.2	21.4	22.6%
CCN(CC)N1C(=O)[N+](CC)(CC)N=C1[O-]	-8.55	4.15	-11.6%	-30.8	-5.35	2.05%
CC(Oc1ccccc1)C(=O)NNC(=O)OC(C)(C)C (stereo unspecified)	-0.3	-21.9	-10.7%	-0.75	-18.6	3.9%
CC(CO)CCC(=O)C(C)C1CC2(C)CCC3C(CCC4CC(O)CCC43C)C2C12SCCS2 (stereo unspecified)	0.6	19.5	-7.8%	17.1	36.6	-0.25%
Cc1ccc(NC(N)=O)cc1	-33.5	-43.9	-24.1%	10.7	-1.05	-5.9%
CCOC(=O)C1C(C)NC(C)C(C(=O)OCC)C1C (stereo unspecified)	15.9	1.05	3.4%	-44.5	5.3	26.1%
CCN(Cc1ccc(CN(CC)C(=O)c2c(-c3ccccc3)noc2C)cc1)C(=O)c1c(-c2ccccc2)noc1C	13.6	-8.1	5.1%	17.8	0.2	-13.6%

Compound	growth inhibition [1] [%]	growth inhibition [2] [%]	growth inhibition [3]	growth inhibition [4] [%]	growth inhibition [5] [%]	growth inhibition [6]
COC(=O)C(CC(=O)Nc1ccc(Cl)c(Cl)c1)C(=O)C(=O)NC1C2CC3CC(C2)CC1C3 (stereo unspecified)	-3.15	13.8	-14.1%	7.8	-8.65	-9.05%
CCN(CC)CCN(C(=O)c1ccc(F)cc1)c1ccccc1N	-13.2	-34.1	-23.6%	-11.9	3.85	-23.6%
O=C(C=c1sc(=CC(=O)c2ccccc2)s1)c1ccccc1	-3.5	-4.35	14.7%	-41.3	2.1	-35.6%
CC(=O)Nc1nnc(SCc2ccccc2)s1	9	6.35	-4.4%	-10	3.4	-20.6%
CCOCCOC(=O)c1ccc(C(N)=NC2CCCCC2)cc1	0.05	-2.4	3.75%	-4.1	0.1	-1.4%
Cc1cc(C)c(C2=[N+]([O-])ON3CCc4ccccc4C23)c(C)c1 (stereo unspecified)	1.5	-7.7	-3.05%	4.5	-5.3	-3.2%
COC(=O)NCc1nc2cc3c[nH][nH]c3cc2n1	-8.15	0.05	14.9%	-16	11.6	11.2%
CCCCN=Cc1ccc(Cl)cc1	-2.65	-24.1	-32.1%	6.5	-19.9	-6%
CC(=O)NCCCCNS(=O)(=O)c1ccc(C)cc1	-16.1	-3.15	-17.4%	-6.1	-0.7	5.1%
CC(NC(=O)C(NC(=O)OC(C)(C)C)C(C)C)C(=O)N1CCCC1C(=O)NCC(=O)NC(C(=O)NCC(=O)OCc1ccccc1)C(C)C (stereo unspecified) (Boc-VAPGVG-OBn; configuration not given here)	-30.1	-33.4	-20.9%	6.85	-18.9	-48.4%
CCCCN(CCCC)CC(O)c1cc2ccc(Cl)cc2nc1-c1ccc(Cl)cc1 (stereo unspecified)	65.2	41.7	85.5% (active)	8.35	-6.15	78.8% (active)
CCOC(=O)C1CCCCC1C(=O)OCC (stereo unspecified)	-1.7	-15.8	-7.3%	-3.55	-28.1	-26.9%
NC(=O)CNc1ccc(CC2CCOC2=O)cc1 (stereo unspecified)	-7.45	-18.9	-5.9%	0.95	0.6	-5.7%
CCCC[n+]1cccc(C(=O)c2ccccc2)c1	15.7	-6.6	0.7%	2.75	2.35	8.85%
CCOC(=O)/C(Cc1cc(=O)n(C)c2ccccc12)=N\Nc1ccccc1	2.85	-12.2	2.6%	-4.6	10.6	-6.75%
CC1(C)CCc2c(cc3c(c2O)CCC(C)(C)O3)O1	4.6	7.6	-10.7%	12.9	9.05	8.45%
COC(=O)CC(NC(=O)OCc1ccccc1)C(=O)NC(CC(=O)OC)C(=O)NC(CC(=O)OC)C(=O)NC(CC(=O)OC)C(=O)NC(CC(=O)OC)C(=O)NC(CC(=O)OC)C(=O)NN (stereo unspecified) (Cbz-D(OMe)D(OMe)D(OMe)D(OMe)D(OMe)D(OMe)-NHNH2; configuration not given here)	-18.6	-16.9	-24.6%	20.6	25.7	-18.5%
CCCCC1CCCCC1=O (stereo unspecified)	16.4	-15.2	3.1%	12.5	-0.45	5.1%
O=C(Cn1c(=O)oc2ccc(C(=O)c3ccccc3Cl)cc21)c1ccc([N+](=O)[O-])cc1	-27.6	-28.3	13%	-8.45	-2.25	-2.65%
CC(NNC(=S)N1CCN(c2ccccn2)CC1)c1cccc[n+]1[O-] (stereo unspecified)	9.6	5.4	3.8%	-11.2	6.55	11.9%
